In PubChem BioAssay AID1259313 (Sanford-Burnham Center for Chemical Genomics, 2017) one finds Tm shift relative to glycine control data, which are given here for 59 compounds.

Structures are written as SMILES. About 8,500 (2.5%) of roughly 340,000 compounds were called active. Only a selection was taken, and actives are over-represented in it overall. Values without a mark were called inactive.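 Rule for the calls: active = melting temperature shift of at least 10% of the positive control shift, at one fixed dose; inactive = the rest.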

For the experiment, the system named is Glutamate receptor ionotropic, NMDA 3A (GRIN3A) ligand-binding domain. As to the kind of experiment: NR3A LBD thermal stabilization by compounds – biophysical, differential scanning fluorimetry, uHTS, primary screen (AID 1259313). The settings on record: at 25 µM, active compounds read high, 0% = protein alone, 100% = glycine-bound protein. A general note: DSF heats the sample and reads unfolding from a dye or from intrinsic fluorescence.
For `O=C(NCc1cccnc1)C(=O)Nc1nc(-c2ccccc2)cs1`, the Tm shift relative to glycine control was -0.2%.
For `CC(=O)Nc1ccc(S(=O)(=O)NC(C)C(=O)OCC(=O)NC2CCCC2)cc1` (centres undefined) the value was 0.79%; for `O=C(NC(=O)c1cc(OCC(F)(F)F)ccc1OCC(F)(F)F)Nc1ccccc1`, -0.36%; for `CCN1C(=O)[C@H]2[C@@H](c3ccc(-c4ccc(OC)cc4)cc3)N[C@@](Cc3ccccc3)(C(=O)OC)[C@H]2C1=O`, -3.39%.
For `NS(=O)(=O)c1ccc(NC(=O)/C=C/c2ccccc2Cl)cc1` the value was 22.5% (active); for `Cc1cc(=O)oc2cc(OCC(=O)Nc3nnc(C4CC4)s3)ccc12`, -0.86%; for `COC(=O)c1cc(NS(=O)(=O)c2ccc3c(c2)c(=O)n(C)c(=O)n3C)cc(C(=O)OC)c1`, -17.2%.
For `O=C(O)c1ccccc1/C=N/Nc1ccc(S(=O)(=O)Nc2ccc(Cl)cc2)cc1[N+](=O)[O-]` the value was 9.21%; for `C/C(Cl)=C\Cn1c(Nc2cccc(C)c2)nc2c1c(=O)n(C)c(=O)n2C`, 18.4% (active).
Turning to `Cc1cc(Cl)ccc1OCCCC(=O)NCc1ccncc1`, the Tm shift relative to glycine control was 21.3% (active).
For `O=C(Cc1ccccc1)Nc1cccc(C(=O)N/N=C/c2ccco2)c1` the value was 1.04%; for `O=c1[nH]cnc(O)c1C(c1ccc(F)cc1)c1c(O)nc[nH]c1=O`, 0.87%; for `COCCOC(=O)C1=C(C)N=c2s/c(=C\c3cccs3)c(=O)n2C1c1cccs1` (centres undefined), -1.71%.
For `COC(=O)C1=C(C)N(C)C(=O)NC1c1ccc([N+](=O)[O-])o1` (centres undefined) the value was -3.85%; for `COc1ccc(NC(=S)Nc2ccc(S(N)(=O)=O)cc2)c(C)c1`, -1.86%.
In the case of `Cc1c(NC(=O)c2c([N+](=O)[O-])cnn2C)c(=O)n(-c2ccccc2)n1C`, the Tm shift relative to glycine control is -0.61%.
For `Cc1cc2nc(-c3ccc(NC(=O)c4cccnc4)cc3)oc2cc1C` the value was 24.6% (active); for `Cc1nc2ccc(NC(=S)N3CCC(C)CC3)cc2nc1C`, -0.26%.
Regarding `Cc1cc(C)n2nc(C(=O)OC(C)C(=O)c3cc(C)c(C)cc3C)nc2n1` (centres undefined), the Tm shift relative to glycine control was 1.24%.
For `Cc1ccc(C)c(N2CCN(C(=O)CCCCCn3c(=S)[nH]c4ccc(N5CCOCC5)cc4c3=O)CC2)c1` the value was -2.75%.
For `CNC(=O)c1sc(NCc2ccccc2OC)nc1C`, the Tm shift relative to glycine control is 0.18%.
For `CSc1cccc(NC(=O)CSc2ccccc2)c1` the value was -11.8%.
For `NC(=S)Nc1c(Cl)cccc1Cl` the value was 2.25%.
`COC(=O)c1ccc(NC(=O)c2cc(Cl)ccc2OC)cc1`: the Tm shift relative to glycine control was -3.8%.
For `O=C(Nc1ccc(Cl)cc1)C1c2cccc[n+]2CC(=O)N1Cc1ccc2c(c1)OCO2` (centres undefined) the value was 0.68%; for `CCCNC(=O)c1cnc(-c2ccccc2)nc1-c1ccccc1`, -1.35%.
For `O=C(C1CC1)N1CCN=C1SCc1ccc(Cl)cc1` the value was 11.7% (active).
For `CC(C)c1cc(N=O)cc(C(C)C)c1O` the value was 14% (active).
As for `COc1ccc(CCNC(=O)COC(=O)c2cc(=O)c3ccccc3o2)cc1`, the Tm shift relative to glycine control was -0.35%.
Take `CSC(=S)N/N=C/c1c[nH]c2ccccc12`: the Tm shift relative to glycine control is 30.1% (active).
On to `O=C(O)CC/C(=N\NC(=O)c1ccc(F)cc1)c1ccc(Br)cc1`, for which the Tm shift relative to glycine control is -1.55%.
For `CC(=O)Nc1ccc(-c2csc(NC(=O)Nc3ccccc3)n2)cc1` the value was 26.9% (active); for `COc1ccc(NC(=O)CSCc2ccc([N+](=O)[O-])cc2)cc1OC`, 4.6%; for `O=C(CSc1nc(-c2ccccc2)cs1)Nc1cccc([N+](=O)[O-])c1`, 34.4% (active).
On to `CC(C)(C)N(CC#CCC(O)(c1ccccc1)C1CCCC1)CCO` (centres undefined), for which the Tm shift relative to glycine control is 14.9% (active).
As to `CCOC(=O)CCCCCC(=O)Nc1ccc2c(c1)CC(=O)N([C@@H](C)CO)C[C@H](C)[C@@H](CN(C)Cc1ccccc1)O2`, the Tm shift relative to glycine control was 0.56%.
For `Cc1ccccc1Nc1nc(N)nc(COC(=O)CCC(=O)c2ccc(F)cc2)n1` the value was -0.42%; for `O=C(Nc1ccc(NC(=O)c2cccs2)cc1)c1ccc2ccccc2c1`, 25.1% (active); for `CCc1nc(SCC(=O)NNC(=O)c2ccc(C)cc2)c2ccccc2n1`, -0.6%.
For `Cc1cccc(N(C(=O)c2csnn2)C(C(=O)NCc2ccccc2)c2ccncc2)c1` (centres undefined) the value was -0.09%.
For `Cc1c(NC(=O)c2cc(-c3ccc(Cl)s3)nc3ccccc23)c(=O)n(-c2ccccc2)n1C` the value was 1.05%; for `CN(CC#CCC(c1ccccc1)c1ccccc1)C(C)(C)C`, -1.63%.
Turning to `CCCn1nc(C(=O)Nc2ccc3nc(C)sc3c2)c2ccccc2c1=O`, the Tm shift relative to glycine control is -1.69%.
Turning to `N#Cc1ccc(C(c2nnnn2CCc2ccccc2)N2CCCCCC2)cc1` (centres undefined), the Tm shift relative to glycine control was 1.53%.
For `CCOc1ccc(N/C(N)=N/c2nc(C)c(C)c(=O)[nH]2)cc1` the value was 2.12%.
For the compound `CSc1ncccc1C(=O)Nc1cccc(S(=O)(=O)N2CCOCC2)c1`, the Tm shift relative to glycine control was 2.41%.
For `CCCCn1c(N)c(N(CCC(C)C)C(=O)CC2OC(=O)c3ccccc32)c(=O)[nH]c1=O` (centres undefined) the value was -1.19%.
For `COc1ccc(NC(C(=O)Nc2cccc(C(C)=O)c2)c2ccccc2)cc1` (centres undefined) the value was -15.9%; for `Cc1ccc(N/C(N)=N/c2nc(C(F)(F)F)cc(C(F)(F)F)n2)cc1`, -6.73%; for `O=S(=O)(NCc1ccc(Cl)cc1Cl)c1cccs1`, 1.65%.
For `COCCN1C(=O)N(c2ccc(Cl)cc2)C(=O)C1CC(=O)Nc1cc(OC)cc(OC)c1` (centres undefined) the value was 0.08%; for `C=CCSc1nnc(Cn2c(=O)sc3ccccc32)n1C`, -0.55%.
On to `COC(=O)c1cccc(-n2[nH]nnc2=S)c1`, for which the Tm shift relative to glycine control was -0.34%.
For `COc1ccc(CCn2nnnc2C(c2ccccc2)N2CCN(C)CC2)cc1OC` (centres undefined) the value was 10.2% (active).
For `CC1CC(C)CN(CCC(=O)Nc2ccc3c(c2)CCC3)C1` (centres undefined) the value was 2.54%.
For `CCOc1ccc(C(CCc2ccccc2)NC(=O)c2ccc(OC)c(OC)c2)cc1OCC` (centres undefined) the value was -0.18%.
With `Cc1cccc(NC(=O)c2ccc3ccccc3n2)n1`, the Tm shift relative to glycine control is -0.88%.
For `COC(=O)c1ccc(NC(=O)c2ccccc2NS(=O)(=O)c2ccccc2)cc1` the value was 2.17%; for `COc1ccc(C(CNC(=O)c2cccc(NS(=O)(=O)c3ccc(C)c(F)c3)c2)N2CCCC2)cc1` (centres undefined), -1.75%.
